# Results published in PubChem BioAssay (EPA / NIEHS).
# The source made the active and inactive calls. Rule for the calls: active = hit-call score of the fitted dose curve at least 0.9, where 1 is the maximum; inactive = score below 0.9.
# Assays:
# [1] = read-out: Forkhead box O1 (FOXO1), FOXO1 (gene 2308); test: LTEA_HepaRG_FOXO1: Life Technologies and Expression Analysis (LTEA) Assay for Forkhead box O1 (FOXO1) using HepaRG (AID 2283456); conditions: mRNA level, 48 h; actives raise or lower the signal
# Method in brief: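 FOXO1 transcript quantified by qRT-PCR after 48 h chemical exposure (top 100 uM, half-log steps, 0.5% DMSO) of HepaRG cells, housekeeping-normalized (ACTB/GAPDH/POLR2A). Changes fitted in both directions relative to vehicle.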
# [2] = read-out: growth arrest and DNA damage 45 (GADD45A), GADD45A (gene 1647); test: LTEA_HepaRG_GADD45A: Life Technologies and Expression Analysis (LTEA) Assay for growth arrest and DNA damage 45 (GADD45A) using HepaRG (AID 2283458); conditions: mRNA level, 48 h; actives raise or lower the signal
# Method in brief: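 HepaRG, 48 h exposure, 8 conc. (top 100 uM, half-log steps), 0.5% DMSO vehicle, duplicates. Read-out: qRT-PCR mRNA level, housekeeping-normalized (ACTB/GAPDH/POLR2A). Curves fit bidirectionally vs DMSO baseline.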
# [3] = read-out: Forkhead box O3 (FOXO3), FOXO3 (gene 2309); test: LTEA_HepaRG_FOXO3: Life Technologies and Expression Analysis (LTEA) Assay for Forkhead box O3 (FOXO3) using HepaRG (AID 2283459); conditions: mRNA level, 48 h; actives raise or lower the signal
# Method in brief: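 FOXO3 transcript measured by qRT-PCR (normalized to ACTB, GAPDH, POLR2A) after 48 h exposure of HepaRG cells in serum-free induction medium. Duplicates, eight half-log concentrations up to 100 uM, 0.5% DMSO; gain or loss fitted against DMSO.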
# [4] = read-out: growth arrest and DNA damage 45 (GADD45B), GADD45B (gene 4616); test: LTEA_HepaRG_GADD45B: Life Technologies and Expression Analysis (LTEA) Assay for growth arrest and DNA damage 45 (GADD45B) using HepaRG (AID 2283461); conditions: mRNA level, 48 h; actives raise or lower the signal
# Method in brief: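 Differentiated human HepaRG cells in serum-free induction medium exposed 48 h in duplicate to eight concentrations, top 100 uM, half-log steps, 0.5% DMSO. GADD45B mRNA by TaqMan qRT-PCR, normalized to ACTB, GAPDH, POLR2A; bidirectional fit versus DMSO.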
# [5] = read-out: ABC Transporter (ABCC3), ABCC3 (gene 8714); test: LTEA_HepaRG_ABCC3: Life Technologies and Expression Analysis (LTEA) Assay for ABC Transporter (ABCC3) using HepaRG (AID 2283462); conditions: mRNA level, 48 h; actives raise or lower the signal
# Method in brief: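 Differentiated human HepaRG cells exposed 48 h in serum-free induction medium, 0.5% DMSO vehicle, 8-point half-log series to 100 uM in duplicate. ABCC3 mRNA by qRT-PCR, normalised to ACTB, GAPDH, POLR2A; bidirectional fit vs DMSO.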
# [6] = read-out: ABC Transporter (ABCB11), ABCB11 (gene 8647); test: LTEA_HepaRG_ABCB11: Life Technologies and Expression Analysis (LTEA) Assay for ABC Transporter (ABCB11) using HepaRG (AID 2283463); conditions: mRNA level, 48 h; actives raise or lower the signal
# Method in brief: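 ABCB11 transcript levels quantified by TaqMan qRT-PCR against three housekeeping genes after 48 h chemical exposure of HepaRG cultures. Concentrations up to 100 uM in half-log steps, 0.5% DMSO vehicle; both induction and suppression scored.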
# [7] = read-out: ABC Transporter (ABCC2), ABCC2 (gene 1244); test: LTEA_HepaRG_ABCC2: Life Technologies and Expression Analysis (LTEA) Assay for ABC Transporter (ABCC2) using HepaRG (AID 2283464); conditions: mRNA level, 48 h; actives raise or lower the signal
# Method in brief: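 Differentiated HepaRG cells in serum-free induction medium exposed 48 h to eight half-log concentrations up to 100 uM, 0.5% DMSO, in duplicate. ABCC2 mRNA measured by qRT-PCR (TaqMan, Fluidigm), normalized to ACTB, GAPDH and POLR2A. Fitted in both directions against DMSO.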
# [8] = read-out: Broad substrate specificity ATP-binding cassette transporter ABCG2 (Homo sapiens) (UniProt Q9UNQ0); test: LTEA_HepaRG_ABCG2: Life Technologies and Expression Analysis (LTEA) Assay for ABC Transporter (ABCG2) using HepaRG (AID 2283465); conditions: mRNA level, 48 h; actives raise or lower the signal
# Method in brief: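 ABCG2 transcript was quantified by TaqMan qRT-PCR against three housekeeping genes in HepaRG cells. Cells were treated in duplicate for 48 h across an 8-point half-log series up to 100 uM, with 0.5% DMSO vehicle. Gain or loss versus DMSO was fit.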
# [9] = read-out: ATP-citrate lyase (ACLY), ACLY (gene 47); test: LTEA_HepaRG_ACLY: Life Technologies and Expression Analysis (LTEA) Assay for ATP-citrate lyase (ACLY) using HepaRG (AID 2283466); conditions: mRNA level, 48 h; actives raise or lower the signal
# Method in brief: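 ACLY mRNA quantified by qRT-PCR on Fluidigm arrays against three housekeeping genes, after 48 h chemical treatment of HepaRG cells (top concentration 100 uM, half-log steps, 0.5% DMSO vehicle). Up- or down-regulation fitted relative to DMSO.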
# [10] = CEETOX_H295R_TESTO: CeeTox H295R High-throughput Steroidogenesis Assay for Testosterone (TESTO) (AID 2283457); conditions: actives raise or lower the signal
# Method in brief: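 H295R adrenal cells, passage ≤10, exposed to chemicals for 48 h. Testosterone in medium measured by MTBE extraction and HPLC-MS/MS against a 7-point standard curve. Bidirectional fit versus DMSO; MTT viability checked in the same wells.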
# Chain of Broad substrate specificity ATP-binding cassette transporter ABCG2 (Homo sapiens) (Q9UNQ0 whole entry, looked up): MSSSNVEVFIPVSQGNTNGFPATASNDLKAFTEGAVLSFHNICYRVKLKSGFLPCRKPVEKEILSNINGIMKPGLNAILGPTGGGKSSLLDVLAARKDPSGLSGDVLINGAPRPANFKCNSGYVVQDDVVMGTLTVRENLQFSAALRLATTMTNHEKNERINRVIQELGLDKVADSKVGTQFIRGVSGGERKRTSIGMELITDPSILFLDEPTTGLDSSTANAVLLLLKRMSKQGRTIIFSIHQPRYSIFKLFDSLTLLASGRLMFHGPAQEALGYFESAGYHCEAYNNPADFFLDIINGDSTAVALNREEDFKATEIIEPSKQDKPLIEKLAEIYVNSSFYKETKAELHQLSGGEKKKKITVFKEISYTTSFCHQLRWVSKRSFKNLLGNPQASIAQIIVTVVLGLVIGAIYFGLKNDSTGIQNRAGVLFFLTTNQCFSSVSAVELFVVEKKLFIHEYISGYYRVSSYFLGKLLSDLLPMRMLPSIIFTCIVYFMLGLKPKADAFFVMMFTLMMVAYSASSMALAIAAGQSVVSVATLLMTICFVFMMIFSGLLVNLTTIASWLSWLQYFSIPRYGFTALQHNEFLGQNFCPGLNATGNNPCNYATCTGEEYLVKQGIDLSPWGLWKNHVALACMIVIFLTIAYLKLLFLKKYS
smiles,measurement,setting,value
Oc1cccc2cccnc12,outcome,[1],inactive
same,outcome,[2],inactive
same,outcome,[3],inactive
same,outcome,[4],inactive
same,outcome,[5],inactive
same,outcome,[6],inactive
same,outcome,[7],inactive
same,outcome,[8],inactive
same,outcome,[9],inactive
CCN1CCC2(CC1)COc1cc3c(cc12)N(C(=O)c1ccc(-c2ccc(-c4nnc(C)o4)cc2C)cc1)CC3,AC50,[1],27.7 µM (active)
same,AC50,[2],75.3 µM (active)
same,AC50,[3],17.4 µM (active)
same,AC50,[4],12.5 µM (active)
same,AC50,[5],71.6 µM (active)
same,outcome,[6],inactive
same,AC50,[7],18.5 µM (active)
same,outcome,[8],inactive
same,AC50,[9],21.5 µM (active)
C[C@@H]1C[C@@H]([C@H](O)CC2CC(=O)NC(=O)C2)C(=O)[C@@H](C)C1,outcome,[1],inactive
same,AC50,[2],50 µM (active)
same,AC50,[3],34.3 µM (active)
same,AC50,[4],22.3 µM (active)
same,AC50,[5],0.921 µM (active)
same,AC50,[6],4.26 µM (active)
same,AC50,[7],27.3 µM (active)
same,AC50,[8],10.4 µM (active)
same,AC50,[9],9.23 µM (active)
Cc1ccccc1N,outcome,[1],inactive
same,outcome,[2],inactive
same,outcome,[3],inactive
same,outcome,[4],inactive
same,outcome,[5],inactive
same,outcome,[6],inactive
same,outcome,[7],inactive
same,outcome,[8],inactive
same,outcome,[9],inactive
ClC1(Cl)C2(Cl)C3(Cl)C4(Cl)C(Cl)(Cl)C5(Cl)C3(Cl)C1(Cl)C5(Cl)C24Cl (configuration not stated),outcome,[1],inactive
same,outcome,[2],inactive
same,outcome,[3],inactive
same,outcome,[4],inactive
same,outcome,[5],inactive
same,outcome,[6],inactive
same,outcome,[7],inactive
same,outcome,[8],inactive
same,AC50,[9],5.15 µM (active)
O=c1[nH]c(=O)[nH]c(=O)[nH]1,outcome,[1],inactive
same,outcome,[2],inactive
same,outcome,[3],inactive
same,outcome,[4],inactive
same,outcome,[5],inactive
same,outcome,[6],inactive
same,outcome,[7],inactive
same,outcome,[8],inactive
same,outcome,[9],inactive
O=C(O)C(F)(F)C(F)(F)C(F)(F)C(F)(F)C(F)(F)C(F)(F)C(F)(F)C(F)(F)C(F)(F)C(F)(F)F,outcome,[1],inactive
same,outcome,[2],inactive
same,AC50,[3],47.8 µM (active)
same,outcome,[4],inactive
same,outcome,[5],inactive
same,AC50,[6],13.7 µM (active)
same,outcome,[7],inactive
same,outcome,[8],inactive
same,outcome,[9],inactive
COP(=O)(OC)O/C(=C\Cl)c1cc(Cl)c(Cl)cc1Cl,outcome,[10],inactive
CCCCCCCCc1ccc(O)cc1,outcome,[1],inactive
same,outcome,[2],inactive
same,outcome,[3],inactive
same,outcome,[4],inactive
same,outcome,[5],inactive
same,outcome,[6],inactive
same,outcome,[7],inactive
same,outcome,[8],inactive
same,outcome,[9],inactive
O=C(Nc1ccc2[nH]ccc2c1)c1cc2cc(F)ccc2n1Cc1cccc(F)c1,outcome,[1],inactive
same,AC50,[2],20.7 µM (active)
same,outcome,[3],inactive
same,outcome,[4],inactive
same,outcome,[5],inactive
same,AC50,[6],38.1 µM (active)
same,AC50,[7],78.2 µM (active)
same,AC50,[8],32.2 µM (active)
same,outcome,[9],inactive
CN(CCCC(=O)c1cccnc1)N=O,outcome,[10],inactive
Cn1sc(Cl)cc1=O,outcome,[1],inactive
same,outcome,[2],inactive
same,outcome,[3],inactive
same,outcome,[4],inactive
same,outcome,[5],inactive
same,outcome,[6],inactive
same,outcome,[7],inactive
same,outcome,[8],inactive
same,outcome,[9],inactive
CCC(=O)C(CC(C)N(C)C)(c1ccccc1)c1ccccc1 (configuration not stated),outcome,[1],inactive
same,outcome,[2],inactive
same,outcome,[3],inactive
same,outcome,[4],inactive
same,AC50,[5],36.2 µM (active)
same,outcome,[6],inactive
same,outcome,[7],inactive
same,outcome,[8],inactive
same,outcome,[9],inactive
C=CC(=O)OCCCCCC(C)C,outcome,[1],inactive
same,outcome,[2],inactive
same,outcome,[3],inactive
same,outcome,[4],inactive
same,outcome,[5],inactive
same,outcome,[6],inactive
same,outcome,[7],inactive
same,outcome,[8],inactive
same,outcome,[9],inactive
CCC(C)(C)c1ccc(O)c(C(C)(C)CC)c1,outcome,[1],inactive
same,outcome,[2],inactive
same,outcome,[3],inactive
same,outcome,[4],inactive
same,outcome,[5],inactive
same,outcome,[6],inactive
same,outcome,[7],inactive
same,outcome,[8],inactive
same,outcome,[9],inactive
O=C(O)C(F)(F)C(F)(F)C(F)(F)C(F)(F)C(F)(F)C(F)(F)F,outcome,[1],inactive
same,outcome,[2],inactive
same,outcome,[3],inactive
same,outcome,[4],inactive
same,outcome,[5],inactive
same,outcome,[6],inactive
same,outcome,[7],inactive
same,outcome,[8],inactive
same,outcome,[9],inactive
CCOP(=S)(OCC)SCSP(=S)(OCC)OCC,outcome,[1],inactive
same,AC50,[2],0.0566 µM (active)
same,outcome,[3],inactive
same,AC50,[4],0.0743 µM (active)
same,outcome,[5],inactive
same,outcome,[6],inactive
same,AC50,[7],50 µM (active)
same,outcome,[8],inactive
same,AC50,[9],78.7 µM (active)
